Measured values taken from PubChem BioAssay AID1220 (Sanford-Burnham Center for Chemical Genomics, 2008).
Screen size: about 190,000 compounds; about 1,300 (0.68%) were called active. This excerpt belongs to a sample that is enriched for actives. Values without a mark were called inactive. Cut-off read from the data, not from the text of the source: active = inhibition above about 50%; inactive = the rest.

Each compound was assayed against Mannose-6-phosphate isomerase (Homo sapiens) (UniProt P34949) (assay: MPI inhibition at elevated mannose 6-phosphate – biochemical, fluorescence intensity, high mannose 6-phosphate, primary screen (AID 1220)). Conditions: recombinant PMI enzyme, coupled fluorescence intensity; at 20 µM; stronger effect = higher value.
Sequence of Mannose-6-phosphate isomerase (Homo sapiens) (P34949 whole entry, looked up): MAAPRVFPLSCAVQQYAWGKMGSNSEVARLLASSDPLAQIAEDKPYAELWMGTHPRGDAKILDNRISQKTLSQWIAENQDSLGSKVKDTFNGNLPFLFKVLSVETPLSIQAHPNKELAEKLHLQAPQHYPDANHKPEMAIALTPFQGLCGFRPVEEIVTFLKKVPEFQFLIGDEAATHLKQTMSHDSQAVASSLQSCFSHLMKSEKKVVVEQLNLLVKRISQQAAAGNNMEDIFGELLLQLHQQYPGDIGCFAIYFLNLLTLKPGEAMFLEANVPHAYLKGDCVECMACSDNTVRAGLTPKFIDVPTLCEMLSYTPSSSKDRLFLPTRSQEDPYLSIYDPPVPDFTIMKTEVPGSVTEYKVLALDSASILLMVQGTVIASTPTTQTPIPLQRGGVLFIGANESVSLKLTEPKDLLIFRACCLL

SMILES	inhibition
COc1ccc2cc3[n+](cc2c1OC)CCc1cc2c(cc1-3)OCO2	33.7%
Cc1ccc(S(=O)(=O)N2CCC(C(=O)NCCCN3CCCCCC3)CC2)cc1	-3.9%
O=C(CSc1ncn(-c2ccccc2)n1)Nc1nncs1	5.2%
O=C(COc1ccc(Cl)cc1)N1CCN(c2ccc([N+](=O)[O-])c(N3CCCCC3)c2)CC1	12.2%
CC(=O)c1ccc(NC(=S)NCc2cccnc2)cc1	-2.6%
COc1ccc(C(=O)NCCSc2ccccc2)cc1	7.1%
CC(=O)c1c(C)[nH]c(C(=O)N2CCc3ccccc3C2)c1C	12.7%
N#Cc1c(NC(=O)c2ccccc2Cl)n(Cc2ccccc2)c2nc3ccccc3nc12	32.7%
CCCCOC(=O)C1[C@H]2C(=O)N(CCc3ccccc3)C[C@]23C=C[C@H]1O3 (some centres undefined)	-0.4%
COc1ccc(NC2=C(Cl)C(=O)N(CCc3ccccc3)C2=O)cc1	4.8%
COc1cc(=O)n(C)c2cc(N(C)C)ccc12	6.9%
CCOC(=O)C1=C(CSc2nc(CC)c(C)cc2C#N)OC(N)=C(C#N)C1c1ccccc1 (centres undefined)	11.9%
N#Cc1c2c(c(NCc3ccco3)n3c1nc1ccccc13)CCC2	50.2% (active)
O=C(O)CN1C(=O)/C(=C/c2ccsc2)SC1=S	-5.3%
COc1ccc2c(c1)CCc1sc(NC(=O)c3ccco3)nc1-2	60.6% (active)
COc1cccc(NC(=O)c2ccc(NCCCN3CC(C)CC(C)C3)c([N+](=O)[O-])c2)c1 (centres undefined)	-12.8%
O=C(c1cncc(Br)c1)N1CCN(c2ccc(N3CCOCC3)nn2)CC1	4.8%
CCCNC(=S)Nc1ccc2nc(-c3ccccn3)c(-c3ccccn3)nc2c1	-9.4%
CCC(=O)Nc1ccc(Cl)c(NC(=O)c2ccc(Br)o2)c1	1.8%
CCN(CC)S(=O)(=O)c1cc(-c2nnc(-c3ccc(Br)cc3)o2)ccc1Cl	3.4%
CCCNS(=O)(=O)c1ccc(CCC(=O)Nc2ccc3c(c2)OCO3)cc1	10.1%
CCOC(=O)Cn1c(-c2cccnc2Cl)nc2cc(Cl)c(Cl)cc21	21.1%

SMILES	inhibition
CCOC(=O)/C(C(=O)Nc1ccc(Br)cc1)=C1/NC(C)(C)Cc2ccccc21	3.4%
CNC(=O)c1ccc(-c2sc3nc(N4CCOCC4)c4c(c3c2N)CC(C)(C)OC4)o1	48.4%
Cc1ccc(OCCn2c(Br)nc3c2c(=O)n(C)c(=O)n3C)cc1	52.7% (active)
CCCCOc1ccc(CN2CCCCC2)cc1	14.9%
CCN(CC)c1ccc(C=Nc2ccc(C#N)cc2)c(O)c1	40.4%
CCCCOc1ccc(Nc2nc(C)cc(C)c2C#N)cc1	6.1%
CC1=C(C(=O)Nc2ccccc2)C(c2cccs2)NC(=O)N1 (centres undefined)	-0.7%
CCCS(=O)(=O)c1c(S(=O)(=O)CCC)c2ccc(C(N)=O)cn2c1C(=O)c1ccc(OC)cc1	14%
O=C1CCCN1c1nccs1	-6.6%
CC(C)OP(=O)(c1ccccc1)c1ccccc1	-8.8%
O=C(CSc1n[nH]c(-c2cccs2)n1)NCc1cccs1	0.2%
CC(=O)OCCCNc1cc(Sc2ccc(C)cc2)c2nonc2c1[N+](=O)[O-]	45.7%
CCN(C(=O)COC(=O)c1ccc2[nH]c3c(c2c1)CCCC3)C1CCS(=O)(=O)C1 (centres undefined)	-6%
CCCCNC(=S)N(C)/N=C/c1c(C)[nH]c2ccccc12	9.5%
COCCNS(=O)(=O)c1cc(OC)ccc1OC	8.6%
CC1CCN(S(=O)(=O)c2ccc3c(c2)oc(=O)n3CC(=O)N2CCc3ccccc3C2)CC1	-7.5%
COc1ccc2c(c1O)-c1ccccc1CCN(C)C2	7.3%
COc1cc(SC)ccc1C(=O)N1CCN(c2ccccc2)CC1	5.9%
C=CCN(CC=C)C(=S)Nc1ccc(OC)c(OC)c1	20.1%
CCOCCn1c(=NC(=O)/C=C/c2ccccc2Cl)sc2cc(NC(C)=O)ccc21	2.9%
CC(C)C(=O)Nc1ccc(C(=O)N2CCCCCC2)cc1	-8.1%
O=[N+]([O-])c1ccc(OCCN2CCNCC2)cc1	-5.8%

SMILES	inhibition
CCC(=O)NC(c1ccc(C)cc1)c1cc([N+](=O)[O-])c2cccnc2c1O (centres undefined)	54.5% (active)
N#Cc1c(Nc2cccc(F)c2)sc2c(O)cc(=O)[nH]c12	55.8% (active)
CN(C)CCNC(=O)c1c(O)c2c([nH]c1=O)CCCC2	15.6%
O=C1COc2ccc3ccccc3c2CN1	-0.8%
COC(=O)c1ccc(COC(=O)CNC(=O)c2ccco2)cc1	1.5%
Cc1ccccc1Nc1ncnc(N)n1	-3.4%
O=C(O)c1ccc(N2Cc3ccccc3C2)cc1O	-70.5%
CCOC(=O)C1CCCN(C(=O)Nc2cccc(Cl)c2)C1 (centres undefined)	2.6%
CC1=CC(C)(C)N(C(=O)CSc2ncn[nH]2)c2ccccc21	-9.5%
N#Cc1cc([N+](=O)[O-])ccc1N1CCN(c2ccccc2O)CC1	10.8%
Nc1ccc2nn(-c3ccccc3)nc2c1	57.9% (active)
Cc1[nH]c2ccccc2c1CCNC(=O)c1c(N)no[n+]1[O-]	15.2%
CC1CCN(S(=O)(=O)c2ccc(NC(=S)NC(=O)c3ccc(Cl)cc3)cc2)CC1	-6.2%
CCCOC(=O)c1ccc(Oc2c(-c3ccc(O)cc3O)n[nH]c2C)cc1	5.2%
N#Cc1c(NC(=O)CSc2nnc(-c3ccccc3)o2)sc2c1CCCC2	4.2%
Cc1ccc(C)c(N2CCN(C(=O)CNS(=O)(=O)c3cccs3)CC2)c1	-4.9%
C=CCNC(=O)c1ccc2c(c1)nnn2C	3.7%
Cc1cc(N2CCN(c3ccccc3)CC2)nc(-c2ccccc2O)n1	2.1%
O=S(=O)(Nc1c(S(=O)(=O)c2ccccc2)c2nc3ccccc3nc2n1C1CCCCC1)c1ccccc1	59.7% (active)
CC1=CCC2COC(c3ccc[n+](Cc4ccccc4)c3)C1C2 (centres undefined)	43.6%
